High-throughput results (PubChem BioAssay)
HTT ATP protect = protects HTT-Q103 PC12 cells, measured by ATP; PC12 HTT-Q103 induced, cytoprotection, ATP luminescence, 40 h; Potency, µM (titrated, usually from 56.4 µM), without a hit: cytoprotection (ATP increase), usual class: activators; 230,000 compounds, 0.14% hits; AID 1471; note: potency is the fitted concentration of half-maximal effect; % of control where 0% means no effect; nearly all actives have a fitted effect of over 45% in size
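Compounds were screened for protection of PC12 cells against cell death after tebufenozide induction (100 nM final) of mutant Huntingtin exon 1 (Q103) fused to GFP.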
HPGD block = blocks human HPGD enzyme activity; 150,000 compounds, 4.3% hits; purified HPGD, NADH fluorescence kinetic, PGE2 substrate; Potency, µM, inactives show at the highest dose activity change, negative = inhibition, actives largely listed as inhibitors; active = well fitted inhibition curve with a large enough effect, not every such curve was filed as active; inconclusive = small, poorly fitted or top-dose-only effect, or another doubt; inactive = no such curve, though single readings can be large or run the other way; note: potency is the fitted concentration of half-maximal effect; % is set by controls: 0 for no effect and ±100 for the full control effect
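20 nM HPGD preincubated 15 min at room temperature with compound in 50 mM Tris-HCl pH 8, 0.01% Tween 20. Started with 1 mM NAD+ and 30 uM prostaglandin E2; NADH fluorescence (360/450 nm) read 5 times over 30-s intervals, last minus first.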
PNC inhibitor = blocks assembly of the perinucleolar compartment | AID 2417 | 140,000 compounds, 3.1% hits | PC3M PTB-GFP, PNC prevalence imaging, 16 h; stronger effect = lower value | activity change (PNC), negative = inhibition, % at 10 µM;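 active = readout at or below -70, meaning at least 70% loss of cells showing the perinucleolar compartment, a nuclear body marking cancer cells; inconclusive = readout between -30 and a set limit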;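 note: plate controls were DMSO wells for no effect and camptothecin positive control wells for full effect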
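Read-out is percentage of cells bearing a perinucleolar compartment, from automated 20x imaging of fixed, Hoechst-stained PC3M PTB-GFP cells. Cells were seeded 4 h, then exposed 16 h to compound (23 nl of library stock) in duplicate plates.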
ALDH1A1 block = blocks purified human ALDH1A1 activity | P00352 | Purified ALDH1A1, NADH fluorescence, propionaldehyde substrate | Potency, µM (titrated, usually from 75.3 µM), without a hit: at the highest dose activity, negative = inhibition, hits mostly inhibitors | 220,000 compounds, 7.3% hits; active = well fitted inhibition curve with a large enough effect, not every such curve was filed as active; inconclusive = small, poorly fitted or top-dose-only effect, or another doubt; inactive = no such curve, though single readings can be large or run the other way;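 note: potency is the fitted concentration of half-maximal effect; plate controls were no enzyme wells and a reference inhibitor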
HTT aggregate = reduces HttQ103-GFP aggregates in PC12 cells; Potency, µM (highest dose often 46.1 µM), for the others: top-dose activity change, negative = inhibition, most hits filed as inhibitors; 220,000 compounds, 1.1% hits; AID 1688; PC12 HttQ103-GFP aggregates, Acumen cytometry, 40 h; note: potency is the fitted concentration of half-maximal effect; % is set by controls: 0 for no effect and ±100 for the full control effect; nearly all actives have a fitted effect of over 60% in size
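Quantitative HTS on tebufenozide-induced (100 nM) PC12 cells stably expressing polyQ103 Huntingtin exon 1–GFP. Reduction of bright GFP aggregates, detected by laser scanning cytometry after lysis, identified actives across the titration.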
CBFb-RUNX1 inh = blocks binding between human CBF-beta and RUNX1; AlphaScreen CBFb-His/RUNX1-biotin binding, biochemical; Potency, µM (highest dose often 59.8 µM), inactives show top-dose activity, negative = inhibition, actives largely listed as inhibitors; 230,000 tested, under 10 active; AID 1477; note: % of control where 0% means no effect
Target sequence (Q01196 whole entry, looked up): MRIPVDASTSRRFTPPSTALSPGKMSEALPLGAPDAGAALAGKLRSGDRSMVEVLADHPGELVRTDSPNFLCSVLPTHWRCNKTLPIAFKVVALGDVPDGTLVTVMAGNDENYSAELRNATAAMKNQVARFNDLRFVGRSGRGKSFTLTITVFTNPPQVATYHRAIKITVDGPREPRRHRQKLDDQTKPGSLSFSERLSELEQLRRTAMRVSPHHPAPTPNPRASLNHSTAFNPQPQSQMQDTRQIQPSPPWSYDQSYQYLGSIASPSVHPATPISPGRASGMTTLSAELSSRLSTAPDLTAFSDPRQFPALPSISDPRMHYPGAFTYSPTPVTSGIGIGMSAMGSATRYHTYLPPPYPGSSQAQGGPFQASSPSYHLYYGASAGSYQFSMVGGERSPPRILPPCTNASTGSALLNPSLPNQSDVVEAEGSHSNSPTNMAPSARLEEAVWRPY
Target sequence (Q13951 whole entry, looked up): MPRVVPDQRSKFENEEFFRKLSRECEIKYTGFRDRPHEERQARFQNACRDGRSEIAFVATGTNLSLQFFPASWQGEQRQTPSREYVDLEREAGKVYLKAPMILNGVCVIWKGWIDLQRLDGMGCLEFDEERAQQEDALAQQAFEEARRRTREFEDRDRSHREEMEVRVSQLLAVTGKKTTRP
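Bead-based AlphaScreen assay; binding partners His-tagged CBF-beta and biotinylated RUNX1 at 30 nM each. Compound exposure 15 min after a 20-min protein preincubation; bead step 90 min; all steps at room temperature.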
* hit, by the source's call; ? = inconclusive; . = no result shown; [ ] = another dose, or the depositor's remark. A selection: hits, their analogues and other compounds. The true share with any hit is near 11%. Unless noted, calls come from the whole dose curve; as a rule, active = well fitted curve in the direction sought with a large enough effect; inconclusive = small, poorly fitted or top-dose-only effect, or another doubt; inactive = no such curve, though single readings can be large; an effect the other way counts as inactive or inconclusive.

SMILES	HTT ATP protect	HPGD block	PNC inhibitor	ALDH1A1 block	HTT aggregate	CBFb-RUNX1 inh
CCOC(=O)C1CCCN(c2cc(C)nc3cc(-c4ccc(F)cc4)nn23)C1 (configuration not stated)	-36.2%	-11.5%	-90.2*	-5.3%	12.2%	5.7%
O=C1S/C(=C\c2ccc(O)c([N+](=O)[O-])c2)C(=O)N1c1ccccc1Cl	18.0%[10 µM]	.	.	0.447µM*	-4.7%[9.22 µM]	-0.9%
O=C(Nc1cccc(F)c1)N1CCCC2(CCN(C(=O)c3cccc(F)c3)CC2)C1	-15.2%	-9.3%	.	12.0%	.	.
Cc1oc(-c2nc3ccccc3n2C)cc1C(=O)c1ccccc1	-42.4%[10 µM]	35.5µM*	-13.4	?	-8.4%	-25.9%
CC(=O)OCC1OC(c2ccc(C(C)=O)cc2)C=CC1OC(C)=O (configuration not stated)	2.2%[10 µM]	.	.	2.7%[13.5 µM]	.	-5.4%[13.1 µM]
Cc1cc2c(c(C)c1Cl)C(c1ccc3c(c1)OCO3)CC(O)(c1ccccc1)O2 (configuration not stated)	.	.	.	.	.	2.5%
COc1ccc(CCNC(=O)/C=C\c2ccccc2)cc1OC	.	-14.7%	25.9	-6.0%	19.6%	-1.6%
O=[N+]([O-])c1cnc2ccccn12	3.98µM*	.	.	.	6.8%[9.22 µM]	10.0%
COc1cc(/C=C2\SC(=O)N(c3cccc(Cl)c3)C2=O)cc([N+](=O)[O-])c1O	14.5%[10 µM]	.	.	0.891µM*	17.8%[9.22 µM]	0.2%
CN(O)/C=N/C(=S)Nc1ccc(Cl)cc1Cl	?	.	.	1.58µM*	?	4.7%
CCC(C)c1ccc(O)c(N)c1 (configuration not stated)	28.3%	?	-29.9	25.1µM*	51.3%	-7.7%
O=c1[nH][nH]c2c(N=Cc3ccccc3O)ccc(F)c12	-9.0%[10 µM]	.	.	8.91µM*	-8.1%[9.22 µM]	.
COc1ccc(OCC(=O)NNC(=O)c2cccnc2)cc1	1.2%	-15.3%	11.7	-10.4%	5.6%	-2.6%
O=C1C=CC(=O)N1N(c1ccccc1)c1ccccc1	-5.2%[10 µM]	1.41µM*	7.2	3.55µM*	?	11.0%
CCOC(=O)c1c(NC(=O)/C=C/C(=O)O)sc(C)c1-c1ccc(Cl)cc1	-28.3%[10 µM]	.	.	20µM*	2.4%	-9.8%
Cn1cccc1C(=O)NC(=O)COC(=O)c1ccc(O)cc1	-5.9%	-18.7%	24.6	3.16µM*	-1.4%	-2.3%
COc1ccc(NS(=O)(=O)c2ccc3c(c2)n(C)c(=O)n3C)cc1	4.5%[10 µM]	15.8µM*	-10.2	-10.0%	-24.4%	-0.4%
CCN(CC)C(=O)c1ccc2c3c(cccc13)C(=O)N(CCc1ccc(OC)c(OC)c1)C2=O	-12.0%[10 µM]	17.8µM*	-12.9	-8.8%	-27.1%	-5.5%
COc1ccc(S(=O)(=O)NCc2ccco2)cc1-c1nnc2c3ccccc3c(C)nn12	-3.3%	5.01µM*	14.7	-16.9%	4.5%	1.7%
Cc1ccc(S(=O)(=O)N2CCN(CC(=O)N/N=C\c3ccncc3)CC2)cc1	-6.8%[10 µM]	.	.	.	-1.1%[9.22 µM]	3.9%
Cc1ccc(S(=O)(=O)Nc2cccc(Oc3cnccn3)c2)cc1	-5.5%[10 µM]	.	.	7.94µM*	21.1%	1.3%
CCOC(=O)C1(CCCc2ccccc2)CCN(C(=O)Cn2nc(C)nc2C)CC1	-4.4%[10 µM]	.	.	.	6.2%[9.22 µM]	0.5%
COc1ccc2c(c1)O[C@H](c1ccc3c(c1)OCO3)[C@@H](OC(=O)Nc1ccc(C)c(Br)c1)C2=O	-4.0%	3.2%	.	-3.5%	.	5.1%
NCCNC[C@H](O)CO	-2.5%[10 µM]	-9.4%	.	0.4%[13.5 µM]	.	.
COc1ccc(C(=O)N2CCC[C@@]3(CCN(c4ncccn4)C3)C2)cc1	22.1%	-14.0%	.	?	.	.
SMILES	HTT ATP protect	HPGD block	PNC inhibitor	ALDH1A1 block	HTT aggregate	CBFb-RUNX1 inh
COc1ccccc1-c1cc(C(=O)N/N=C/c2sccc2C)c2ccccc2n1	-40.9%	?	10.6	?	-11.0%	7.5%
CCOC(=O)CC(=O)CSc1ncc(C(=O)OCC)c(N)n1	22.1%[10 µM]	-27.9%	?	22.4µM*	-23.3%	6.3%
Nc1ccn([C@@H]2CC[C@H](CO)O2)c(=O)n1	5.8%[40.3 µM]	-1.6%	.	7.8%[20.9 µM]	.	-12.8%[21.7 µM]
CCCC[C@@H]1CN2[C@H](c3ccc(Br)cc3)[C@@H](C)CC[C@H]2C(=O)O1	-9.5%[10 µM]	.	.	3.5%[13.5 µM]	.	-3.4%[13.1 µM]
CC/C(C)=N\N=C\c1c(O)n(CC)c2cc(C3=NNC(=O)CC3)ccc12	3.0%[10 µM]	31.6µM*	-11.4	?	-23.7%	-0.1%
COCC(=O)N1CCC2(CCN(Cc3ccccc3)CC2)CC1	-28.4%	-6.1%	.	-3.9%	.	.
CC(=O)c1ccccc1NS(C)(=O)=O	-26.3%	.	.	4.1%	2.7%	-11.4%
O=C(c1cccs1)N(Cc1ccco1)Cc1cc2ccccc2[nH]c1=O	2.4%	-13.9%	-117.0*	?	3.2%	-4.2%
CC(C)(C)C(=O)Cn1ncc(Br)c(Br)c1=O	-214.8%	.	.	7.94µM*	14.1%[9.22 µM]	3.3%
CCCC[C@@H]1C[C@H]1C(NC(=O)c1ccco1)c1ccc(Cl)cc1 (some centres not stated)	-98.6%	-10.2%	.	-7.2%	.	29.6%
COc1ccc(CNC(=O)C(c2ccc(C)o2)N(Cc2cccs2)C(=O)Cc2cccs2)cc1 (configuration not stated)	-1.0%[1.9 µM]	-18.3%	-29.4	3.55µM*	0.2%	-0.1%
c1ccc(Cn2c(SCCN3CCOCC3)nnc2-c2cccnc2)cc1	-11.3%	-11.9%	?	?	7.2%	2.9%
CC1=CC(C)(C)N2C(=O)C(=Nc3ccc(O)cc3)c3cccc1c32	7.8%[10 µM]	.	.	.	4.6%[9.22 µM]	?
CCOC(=O)c1ccc(NC(=O)CSc2nnc(CNc3ccc(C)cc3)n2C)cc1	27.2%[10 µM]	-12.4%	-100.0*	0.8%	-0.7%	-10.7%
CCOc1ccc(N2C(=O)CC(Sc3nc(CC(C)C)ccc3C#N)C2=O)cc1 (configuration not stated)	-10.8%[10 µM]	.	.	?	16.9%[9.22 µM]	0.2%
CCCN1C(=O)/C(=C/c2c(N3CCNC(=O)C3CC(=O)OC)nc3c(C)cccn3c2=O)SC1=S (configuration not stated)	18.4%[10 µM]	.	.	5.01µM*	-15.5%[9.22 µM]	11.8%
